Assay results: the supplement of paper PMC6555819

Columns and labels:
Assay in all cases: PBM binding z-score (relative to random genomic background probes); higher = stronger binding; sequences stand for … in GC…GCGATTGACAGCGTAGAATGAAGG
[1] = system: FXR:RXRa (NR concentration 270 nM, RXRa partner concentration 90 nM)
In short: (§1)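 On custom Agilent 4×180K arrays, double-stranded probes with 34-nt variable regions carried direct-repeat seeds, single-nucleotide variants, half-site ablations or random human genomic background. Ligand-free nuclear receptor dimers were applied for 1 h, and binding was read with antibodies against each partner (one per run). Binding z-scores come from regression-normalized fluorescence, with the random background probes as reference.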

[2] = system: LXRa:RXRa (NR concentration 270 nM, RXRa partner concentration 90 nM)
In short: as §1

[3] = system: LXRa homodimer (NR concentration 270 nM)
In short: as §1

[4] = system: LXRb:RXRa (NR concentration 270 nM, RXRa partner concentration 90 nM)
In short: as §1

[5] = system: LXRb homodimer (NR concentration 270 nM)
In short: as §1

[6] = system: PPARa:RXRa (NR concentration 270 nM, RXRa partner concentration 90 nM)
In short: as §1

[7] = system: PPARg:RXRa (NR concentration 180 nM, RXRa partner concentration 90 nM)
In short: as §1

[8] = system: PPARg:RXRa 270nM:90nM, anti-RXR (NR concentration 270 nM, RXRa partner concentration 90 nM)
In short: as §1

[9] = system: PPARg:RXRa 30nM:10nM, anti-RXR (NR concentration 30 nM, RXRa partner concentration 10 nM)
In short: as §1

[10] = system: PPARg:RXRa 90nM:30nM, anti-RXR (NR concentration 90 nM, RXRa partner concentration 30 nM)
In short: as §1

[11] = system: PPARg:RXRa DBDmut IVT, anti-RXR (DBD mutation: RXRa K156A/R161A, NR concentration 270 nM, RXRa partner concentration 90 nM)
In short: as §1

[12] = system: PPARg:RXRa IVT, anti-PPARg (NR concentration 270 nM, RXRa partner concentration 90 nM)
In short: as §1

[13] = system: PPARg DBDmut:RXRa IVT, anti-PPARg (DBD mutation: PPARg1 K132A/R137A, NR concentration 270 nM, RXRa partner concentration 90 nM)
In short: as §1

[14] = system: PPARg DBDmut IVT, anti-PPARg (DBD mutation: PPARg1 K132A/R137A, NR concentration 270 nM)
In short: as §1

[15] = system: PPARg homodimer (NR concentration 180 nM)
In short: as §1

[16] = system: PXR:RXRa (NR concentration 270 nM, RXRa partner concentration 90 nM)
In short: as §1

[17] = system: PXR homodimer (NR concentration 270 nM)
In short: as §1

[18] = system: RARa:RXR (NR concentration 270 nM, RXRa partner concentration 90 nM)
In short: as §1

[19] = system: RARa homodimer (NR concentration 270 nM)
In short: as §1

[20] = system: RARb:RXRa (NR concentration 270 nM, RXRa partner concentration 90 nM)
In short: as §1

Row | Sequence | PBM binding z-score [1] | PBM binding z-score [2] | PBM binding z-score [3] | PBM binding z-score [4] | PBM binding z-score [5] | PBM binding z-score [6] | PBM binding z-score [7] | PBM binding z-score [8] | PBM binding z-score [9] | PBM binding z-score [10] | PBM binding z-score [11] | PBM binding z-score [12] | PBM binding z-score [13] | PBM binding z-score [14] | PBM binding z-score [15] | PBM binding z-score [16] | PBM binding z-score [17] | PBM binding z-score [18] | PBM binding z-score [19] | PBM binding z-score [20]
1 | CCTTCTAGGTCATGGTCAGCTAATCTACAGTATG | 3.87 | 2.77 | 0.676 | 2.12 | 0.355 | 4.37 | 5.63 | 5.39 | 2.57 | 4.28 | 7.22 | 6.72 | 1.58 | 1.21 | 2.24 | 1.7 | 0.327 | 2.63 | 1.36 | 4.08
2 | GCTAGTTGGTCAGTCAAAGGTCACACACCGGTCG | 3.52 | 4.41 | 4.17 | 3.94 | 0.493 | 4.62 | 5.33 | 5.92 | 4.22 | 5.9 | 1.51 | 3.42 | -0.105 | 0.277 | 3.62 | 5.2 | 1.01 | 6.33 | 1.11 | 4.36
3 | ATATGTAGGTTATCGGATCATTCAGTTTGCGCAT | 0.778 | 1.32 | 0.544 | 0.974 | 0.803 | 3.32 | 4.5 | 4.3 | 2.14 | 3.56 | 7.18 | 6.73 | 2.24 | 2.07 | 1.46 | 0.908 | 0.884 | 1.05 | 1.48 | 0.993
4 | GCTGCTAGCTCAGGTTGGTCAGCTAACGGGTACG | -0.68 | -0.822 | -0.914 | -0.935 | -1.25 | -1.08 | -0.612 | -0.997 | -1.04 | -0.839 | -0.142 | -0.678 | -1.21 | -1.62 | -1.31 | -0.81 | -0.881 | -0.76 | -2.27 | -0.463
5 | GCTGCTAGGGCAACTGATGGTCAGCTAAAGCTCG | -0.599 | -0.0812 | -0.858 | -0.846 | -0.673 | -0.536 | -0.394 | -0.642 | -1.04 | -0.914 | 2.82 | 1.23 | -0.683 | -1.08 | -0.93 | -0.816 | -0.96 | -0.619 | -1.23 | 1.56
6 | AGAATGAGGTTCTACGTAGATCAGGGAAGAAAGT | -0.522 | -0.707 | -0.69 | -0.345 | -0.624 | -0.336 | 0.146 | -0.165 | -0.125 | -0.13 | 0.0808 | 0.054 | 0.621 | 0.606 | -0.411 | -0.126 | 0.193 | -0.0619 | -0.303 | -0.407
7 | TCGATTAGTTGATTAGGGCAACCGAAACAGCGGA | -1.31 | -0.186 | -0.313 | 0.118 | -0.308 | 0.322 | 0.147 | 1.25 | 2.88 | 2.19 | 1.68 | 1.02 | -0.465 | 0.363 | 0.609 | 0.11 | -0.141 | 0.208 | 0.0713 | 0.744
8 | CGTCAAAGTTGAACTAAGGTAACGTAAAGCACGC | 2.71 | 3.29 | 3.88 | 1.57 | 0.134 | 2.26 | 1.45 | 2.65 | 0.653 | 2.03 | 0.422 | 1.2 | 1.41 | 0.838 | 0.99 | 2.35 | 0.717 | 2.08 | 0.0339 | 2.17
9 | ACTATTAGTTGACTTAGGGCGACCGATACGACGC | 0.233 | -0.0475 | -0.0351 | -0.0198 | 0.794 | -0.104 | 0.88 | 0.00253 | 0.295 | 0.183 | 0.407 | 0.174 | 1.73 | 1.51 | 0.828 | -0.0513 | 0.0652 | 0.194 | 0.515 | 0.512
10 | CGTCCAAGGTCATAGGAGGTCAGTCAAGACAGAT | 7.64 | 7.59 | 5.22 | 6.59 | 0.88 | 5.87 | 5.47 | 5.75 | 2.45 | 4.47 | 3.31 | 4.37 | 0.231 | 0.0229 | 4.04 | 6.74 | 4.16 | 5.99 | 1.15 | 5.37
11 | CGTCCAAGGTCAGCAGGTCAGTCAAAGCGACGTG | 5.86 | 4.15 | 0.724 | 3.27 | -0.456 | 4.84 | 4.14 | 4.59 | 0.878 | 3.11 | 2.82 | 3.69 | 0.0784 | -0.246 | 3.64 | 3.71 | 0.514 | 4.81 | 0.95 | 5.08
12 | TCTTGTAGATCAAGCAAGTTAAGAAAGCCTGAGT | 0.00157 | -0.0687 | -0.36 | -0.0255 | -0.715 | 0.295 | -0.623 | 1.01 | 2.4 | 1.72 | 1.73 | 0.172 | -0.613 | -0.0624 | -0.466 | 0.15 | 0.419 | 0.014 | -0.373 | 0.115
13 | CCTAGTTGGTGAGGAGGTCACACACCGGATATGA | 2.72 | 3.07 | 1.61 | 3.19 | 0.489 | 3.86 | 2.06 | 3.07 | 1.4 | 2.31 | 0.486 | 2.56 | 0.735 | 0.147 | 3.46 | 3.86 | 1.61 | 4.11 | 1.97 | 3.1
